Rows were chosen to be rich in hits. Some 3.1% of all compounds tested hit in one or more screens of this group.
EPAC2 ant val: validation of human EPAC2 antagonists; 1.7% of 16,000 active; Q8WZA2; Potency, µM (series often up to 112 µM), inactives show at the highest dose activity, negative = inhibition, most hits filed as inhibitors; EPAC2 Rap1B BODIPY-GDP exchange, fluorescence;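 further: 100% = activation by cAMP agonist control; nearly all actives have a fitted effect of over 40% in size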
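Fluorescent exchange read-out: 100 nM EPAC2 with 250 nM RAP1B–BODIPY-GDP and 50 uM GDP; BODIPY-GDP release lowers fluorescence. Read at 480/540 nm every 5 min for 30 min at room temperature; normalized to 6.5 mM cAMP.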
EPAC1 ag val: human EPAC1 agonism, validation. EPAC1 Rap1b BODIPY-GDP exchange, fluorescence. Potency, µM, for inactives: max response, positive = active, most hits filed as activators. 1% of 16,000 active; further: nearly all actives have a fitted effect of over 70% in size
Active calls of the source: *; i = inactive; ? = inconclusive; ! = not active in a repeat; [ ] = remark or other dose. The call rests on the fitted dose curve; in most records, active means well fitted curve in the direction sought with a large enough effect; inconclusive means small, poorly fitted or top-dose-only effect, or another doubt; inactive means no such curve, though single readings can be large; an effect the other way counts as inactive or inconclusive. Unless noted, on the % scale 0 is the no-effect control and ±100 the full control effect; potency means the concentration at half of the fitted maximal effect.

SMILES | EPAC2 ant val | EPAC1 ag val
COc1ccc(-c2nc3cnc(N4CCNCC4)nc3n(Cc3cccc(OC)c3)c2=O)cc1 | -98% | ?
C[C@@H]1CN(Cc2ccc3c(c2)CN(Cc2nc(-c4ccccc4)cs2)CCO3)C[C@H](C)O1 | -7% | 10%
COc1cc(=O)n2c(c1C(=O)N(C)Cc1nonc1C)CCN(Cc1c(F)cccc1F)CC2 | -19% | -13%
O=C([C@@H]1C[C@@H](Sc2nc3ccccc3[nH]2)CN1Cc1ccc(Cl)cc1)N1CCN(c2ccccc2F)CC1 | -2% | 0%
C=C1C(=C/C=C2\CCC[C@]3(C)[C@@H]([C@H](C)/C=C/[C@@H](O)C4CC4)CC[C@@H]23)C[C@@H](O)C[C@@H]1O | -29% | 16%
C[C@@]12C(=O)OC(=O)[C@@]1(C)C1CCC2O1 | 12% | -33%
CN(Cc1ccco1)c1ncnc2ccc(-c3ccc4c(c3)OCO4)cc12 | 35µM* | -64%
O=C1OC2(c3ccccc31)c1cc(I)c(O)c(I)c1Oc1c2cc(I)c(O)c1I | i | 32µM*
COCCn1c(=O)c(-c2cccs2)nc2cnc(N(C)C)nc21 | 43% | 112µM*
CC(=O)N[C@@H](C=O)[C@H](O)[C@H](O)[C@@H](O)CO | 2% | 29%
COC(=O)C1=C(C)NC(C)=C([N+](=O)[O-])[C@H]1c1ccccc1C(F)(F)F | 50µM* | -15%
Cc1cc(N(C)C)c(C)cc1/C=C/c1ccnc2ccccc12 | 251% | 112µM*
CN1CCN(CCCN2c3ccccc3Sc3ccc(Cl)cc32)CC1 | 35µM*! | 14%
COCC(=O)N1CCC2(CCCN(C(=O)Nc3cccc(C#N)c3)C2)CC1 | -21% | -33%
Cc1ccc(C(=O)N(Cc2cc3cccc(C)c3nc2N2CCC(O)CC2)C2CC2)cc1 | -16% | 23%
O=c1oc2c(O)c(O)cc3c(=O)oc4c(O)c(O)cc1c4c23 | i | 79µM*!
O=C(C[N+]12CN3CN(CN(C3)C1)C2)c1ccc(I)cc1 | -17% | ?
CC[C@@H]1/C=C(\C)C[C@H](C)C[C@H](OC)[C@H]2O[C@@](O)(C(=O)C(=O)N3CCCC[C@H]3C(=O)O[C@H](/C(C)=C/[C@@H]3CC[C@@H](Cl)[C@H](OC)C3)[C@H](C)[C@@H](O)CC1=O)[C@H](C)C[C@@H]2OC | 11% | 9%
COc1ccc(SC[C@H](Cc2ccccc2)N2CC[C@@H](C)CCC2=O)cc1 | 40µM* | 5%
COc1cccc(CN2CCC3(CCC(CNC(=O)c4cc(C)nn4C)O3)CC2)c1OC (stereo unspecified) | -35% | 7%
OCC1OC(Oc2cccc3cccnc23)C(O)C(O)C1O (stereo unspecified) | -7% | 1%
CC(C)(C)NC(=O)[C@H]1CN(Cc2cccnc2)CCN1C[C@@H](O)C[C@@H](Cc1ccccc1)C(=O)N[C@H]1c2ccccc2C[C@H]1O | 25µM* | -54%
COc1ccc(C(=O)N2CCC3(CC2)CN(c2ccncc2)C3)cc1 | -30% | 100µM*
O=C(c1cn(C2CCCN(Cc3cccc(Oc4ccccc4)c3)C2)nn1)N1CCCC1 (stereo unspecified) | -12% | -5%
COCCn1c(=O)c(-c2ccc(OC)cc2)nc2cnc(Nc3cccc(OC)c3)nc21 | ? | 112µM*
SMILES | EPAC2 ant val | EPAC1 ag val
CO/N=C(\C(=O)N[C@@H]1C(=O)N2C(C(=O)O)=C(CSc3nc(C)c(CC(=O)O)s3)CS[C@H]12)c1csc(N)n1 | 18% | -8%
CN1CCN(c2ncc3nc(-c4cccs4)c(=O)n(Cc4ccc(F)cc4)c3n2)CC1 | 2% | 13%
CN1CCN(c2ncc3nc(-c4cn(C)c5ccccc45)c(=O)n(CCc4ccccc4)c3n2)CC1 | -25% | -7%
COC(=O)C1CCCCN1Cc1nc(N2CCCN(C(C)=O)CC2)c2ccccc2n1 (stereo unspecified) | -1% | -4%
Cc1nc2sccn2c1CN1Cc2ccccc2OC(c2ccccc2F)C1 (stereo unspecified) | ? | 1%
C[C@H](CSC(=O)c1ccccc1)C(=O)N1C[C@@H](Sc2ccccc2)C[C@H]1C(=O)O | 5% | -21%
COc1ccc(CNc2nc(-c3ccc4c(c3)OCO4)nc3ccccc23)c(OC)c1 | -15% | 112µM*
O=C(Oc1ccccc1)N1CCC2(CCCN(c3cccc(-c4ccccc4)c3)C2)CC1 | -19% | ?
Nc1nc2c(nc(Br)n2[C@@H]2O[C@H]3COP(=O)(O)O[C@H]3[C@@H]2O)c(=O)[nH]1 | -30% | 21%
O=C(NCC1Cc2cccc(-c3cnccn3)c2O1)c1ccc(F)c(Cl)c1 (stereo unspecified) | -13% | -10%
COCC1CCCN(Cc2ccc3c(c2)CN(C(=O)c2cnn(C(C)C)c2)CCO3)C1 (stereo unspecified) | -25% | -8%
COC(=O)C1=C(C)NC(C)=C(C(=O)O[C@@H]2CCCN(Cc3ccccc3)C2)[C@@H]1c1cccc([N+](=O)[O-])c1 | -25% | ?
O=c1c(-c2cccs2)nc2cnc(N3CCOCC3)nc2n1Cc1cccs1 | 6% | 10%
COc1ccc(-c2nc3cnc(N(C)C)nc3n(-c3ccccc3)c2=O)cc1 | 30% | -94%
COc1ccccc1-c1ccnc(-n2ncc(C(=O)N[C@H]3CCCCNC3=O)c2C2CC2)n1 | -15% | -1%
COc1cc(-c2coc3cc(O[C@H]4OC(CO)C(O)C(O)C4O)c(OC)c(O)c3c2=O)cc(O)c1OC (stereo partly specified) | -7% | 20%
COc1ccc2[nH]cc(CCNc3ccnc(-c4ccoc4)n3)c2c1 | 89µM* | -59%
Cc1ccccc1-c1ccc2ncnc(N(C)Cc3ccco3)c2c1 | 20µM* | 100µM*
CCOC(=O)C[C@H]1c2ccccc2S(=O)(=O)N1Cc1cc(OC)c(OC)c(OC)c1 | 11% | 18%
O=c1c(O)c(-c2cccc(O)c2)oc2ccccc12 | -16% | -10%
CCCCC[C@H](O)C=C[C@H]1[C@H](O)CC(=O)[C@H]1CCCCCCC(=O)O | 56µM* | -19%
COc1cc(=O)n2c(c1C(=O)NCc1ccco1)CCN(Cc1ccc3ccccc3c1)CC2 | -14% | -7%
O=C(OC[C@H]1O[C@@H](OC(=O)c2cc(O)c(O)c(OC(=O)c3cc(O)c(O)c(O)c3)c2)[C@H](OC(=O)c2cc(O)c(O)c(OC(=O)c3cc(O)c(O)c(O)c3)c2)[C@@H](OC(=O)c2cc(O)c(O)c(OC(=O)c3cc(O)c(O)c(O)c3)c2)[C@@H]1OC(=O)c1cc(O)c(O)c(OC(=O)c2cc(O)c(O)c(O)c2)c1)c1cc(O)c(O)c(OC(=O)c2cc(O)c(O)c(O)c2)c1 | 22µM* | -126%
COc1ccc(-n2c(=O)c(-c3ccc(Cl)cc3)nc3cnc(N(C)C)nc32)cc1 | 13% | 100µM*
O=C(CCn1cncn1)NCC1Cc2cc(-c3ccsc3)cc(Cl)c2O1 (stereo unspecified) | -24% | ?
COc1ccccc1-c1nc(NCc2cccnc2)c2ccccc2n1 | -14% | -21%
CC(=O)Oc1ccc2c(c1)CC[C@@H]1[C@@H]2CC[C@]2(C)[C@@H](O)CC[C@@H]12 | 88% | 28µM*
COc1cc(CNc2nc(C)c(-c3ccn(C4Cc5ccccc5C4)n3)s2)cc2c1OCO2 | -12% | ?
CC(C)=CCc1c(O)cc(O)c2c1O[C@H](c1ccccc1)CC2=O | 50µM* | ?

High-throughput results (PubChem BioAssay)
